High-throughput results deposited in PubChem by National Center for Advancing Translational Sciences (NCATS).
Compounds with a hit are over-represented: about 6% of the library has one in this group of screens.
D1 antagonist: human D1 dopamine receptor antagonism; P21728; activity change, negative = inhibition, % at 10 µM; hit rate 3.2% among 360,000; HEK293 TREx D1 cells, calcium flux, dopamine EC80; hits give low values; AID 504652; in the data active = activity change below about -30%
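HEK293 T-REx cells expressing inducible, force-coupled D1 receptor; no-wash Ca dye, 30–90 min RT. Cmpd → 180 s read at 1 Hz → EC80 DA → 180 s read.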
D1 agonist: activates the human D1 dopamine receptor | P21728 | HEK293 T-REx D1 cells, calcium flux, agonist mode | activation, % at 2 µM | hit rate 1% among 360,000 | AID 504660; in the data active = activation above about 30%
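Tetracycline-induced HEK293 TREx D1 cells, force-coupled to calcium signalling, were dye-loaded with a no-wash calcium kit. Compound was pin-added after a 10 s baseline. Fluorescence was read kinetically at 1 cycle/s for 180 s, with calcium rises flagged as agonism.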
D1 potentiator: human D1 dopamine receptor positive modulation. P21728. AID 504651. HEK293 TREx D1 cells, calcium flux, dopamine EC20 potentiation. hit rate 0.036% among 360,000. potentiation, % at 10 µM; in the data active = potentiation above about 30%
D3 antag: antagonists of human D3 dopamine receptor | max response, negative = inhibition, % | D3R cells, DiscoveRx beta-arrestin luminescence, antagonist mode; hits give low values | P35462 | hit rate 2.5% among 360,000; in the data active = max response below about -50%; inconclusive = no clear call, values can overlap the other calls
Target sequence (P35462 whole entry, looked up): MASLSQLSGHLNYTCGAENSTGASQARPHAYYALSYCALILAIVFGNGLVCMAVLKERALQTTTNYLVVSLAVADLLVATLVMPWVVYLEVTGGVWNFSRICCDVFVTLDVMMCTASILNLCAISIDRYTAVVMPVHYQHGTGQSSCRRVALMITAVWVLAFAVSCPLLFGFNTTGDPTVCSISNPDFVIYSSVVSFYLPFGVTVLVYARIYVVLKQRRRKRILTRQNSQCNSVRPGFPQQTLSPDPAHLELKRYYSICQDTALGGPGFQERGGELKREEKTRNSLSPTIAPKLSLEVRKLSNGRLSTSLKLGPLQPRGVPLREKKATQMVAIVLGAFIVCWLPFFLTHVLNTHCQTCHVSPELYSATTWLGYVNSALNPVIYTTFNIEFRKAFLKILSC
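Cells plated overnight at 1500 cells/well, then exposed to library compounds with dopamine controls for 90 minutes at 37 degrees C. DiscoveRx reagent added for 30–60 minutes at room temperature; luminescence read, quantitative HTS format.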
D3 ag: agonists of human D3 dopamine receptor; P35462; D3R DiscoveRx beta-arrestin cells, luminescence, 90 min; max activation, %; hit rate 0.58% among 410,000; AID 652048; in the data active = max activation above about 30%
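Cells at 1500/well, incubated overnight, then treated with pinned compounds (dopamine as control) for 90 min at 37 degrees C. DiscoveRx reagent added for 30 - 60 minutes at room temperature; luminescence read.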
Chronic BCR inh: inhibitors of chronic active B-cell receptor signaling; Potency, µM (highest dose often 46.1 µM), most hits filed as inhibitors; ABC-DLBCL IkBa-CBG/CBR reporter, luminescence ratio, 4 h; hit rate 0.05% among 340,000; AID 493014; active = well fitted inhibition curve with a large enough effect in the signal ratio, with a control signal flat, not every such curve was filed as active; inconclusive = small, poorly fitted or top-dose-only effect, or effect the other way, or a change in a side signal; the % refers to the signal ratio
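Cell line TMD8 (human ABC DLBCL), stably expressing tet-inducible CBG68-IkBa fusion and CBR; IMDM/0.5% FBS; cpd up to 46 uM; dox induction, 4 h, 37C/5% CO2; dual luminescence; green/red ratio; MG132 control.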
Hits are given with their value; . = inactive; ? = inconclusive; / = no result given; ! = not active in a repeat.

SMILES	D1 antagonist	D1 agonist	D1 potentiator	D3 antag	D3 ag	Chronic BCR inh
CCOC(=O)c1ccc2c(c1)N(C)C(=O)c1ccccc1S2	.	.	.	.	.	.
CCn1cc(C(=O)OCC(=O)c2cc(C)n(-c3ccccc3)c2C)c(=O)c2ccc(C)nc21	.	.	.	.	.	?
O=C(CCS(=O)(=O)c1ccc(Br)cc1)Nc1ccc(Cl)c(C(F)(F)F)c1	.	.	.	/	.	/
O=C1C=C(c2ccc3c(c2)oc2ccccc23)C[C@@H](c2ccc3c(c2)OCO3)C1	-33	.	.	.	.	?
O=C(Cn1c(-c2cccs2)cc2cc(F)ccc21)NCCCN1CCN(c2ccc(F)cc2)CC1	-35.4	.	.	/	.	/
COC(=O)c1sc(NC(=S)NC(=O)c2ccccc2C)nc1C	.	91.6	.	.	.	?
CC(=O)Nc1cccc(-c2ccnc3c2CC(C)(C(=O)Nc2ccc(Cl)c(C(F)(F)F)c2)O3)c1 (stereo unspecified)	/	/	/	.	.	/
COc1ccc(OC)c(-c2cc(C3CCN(C(=O)OC(C)(C)C)CC3)[nH]n2)c1	.	.	.	.	46	.
Nc1c(Cl)cc(C2=NCCn3c2c2ccc([N+](=O)[O-])cc2[n+]3[O-])cc1Cl	-32.9	.	.	.	.	.
Cc1ccccc1NS(=O)(=O)c1ccc(C(=O)N2CCCCCCC2)cc1	.	.	.	.	.	?
Cc1ccc(Nc2nc3ccccc3n3nnnc23)cc1	.	.	.	.	.	?
CCOC(=O)/C(=C\c1ccc(Cl)cc1)c1nc2sc(C)c(C)c2c(=O)[nH]1	.	.	.	-63.0	.	.
Fc1cccc(NC(=S)N2CCN(c3ccccn3)CC2)c1	.	.	.	.	.	?
CCCOc1ccccc1N/C(=N/c1nc(C)cc(C)n1)NC(=O)Nc1ccc(Cl)cc1	-50	.	.	.	.	?
Cc1noc(C)c1COC(=O)c1cnc(Cl)c(Cl)c1	-42	.	.	.	.	?
CCOC(=O)N1CCN(CC(=O)Nc2c(C(=O)OC)[nH]c3cccc(Cl)c23)CC1	.	.	.	?	40	.
COc1ccccc1Cc1c(C2CCCCC2)nc2c3ccccc3ccn12	/	/	/	.	.	/
COc1ccc(S(=O)(=O)N2CCOCC2)cc1NC(=O)C1CC(=O)N(c2ccc3c(c2)OCCO3)C1 (stereo unspecified)	/	/	/	.	.	/
CCOC(=O)C1=C(Cc2ccc(Cl)cc2)C(=O)c2ccccc2C1=O	.	.	.	-76	.	?
Cc1cc(C)c2nc3sc(C(=O)N4CCOCC4)c(N)c3cc2c1	.	38.5	.	?	.	?
CCOCCCNC(=O)c1ccc(Cn2c(=O)c3cccn3c3cccnc32)cc1	.	.	.	/	.	/
CC(C)(C)NCC(O)COc1ccc(NC(=O)NC2CCCCC2)cc1 (stereo unspecified)	/	/	/	/	.	/
CCOC(=O)N1CCc2c(sc3nc(SC(C)C)n(N)c(=O)c23)C1	.	.	.	.	31	?
CCOc1nc(C)cc(C)c1S(=O)(=O)c1cccc(Cl)c1	-49	30	.	.	.	.
NC(=S)NS(=O)(=O)c1ccc(N)cc1	/	/	/	/	.	/
SMILES	D1 antagonist	D1 agonist	D1 potentiator	D3 antag	D3 ag	Chronic BCR inh
CC(Sc1n[nH]c(-c2ccccc2)n1)C(=O)c1c(N)n(C)c(=O)n(C)c1=O (stereo unspecified)	.	.	.	.	.	?
Cn1c2ccccc2c2cnn(CC(=O)NCCCN3CCCCC3)c(=O)c21	.	.	.	/	.	/
COc1ccc(CNC(=O)Cn2c(=O)oc3cc(S(=O)(=O)N4CCCC4)ccc32)cc1	-41!	.	.	.	.	.
O=C1/C(=C/c2cccs2)CCC/C1=C\c1cccs1	.	.	.	.	.	.
CC(C)(C)NC(=O)C1c2ccccc2OCC(=O)N1CC(F)(F)F (stereo unspecified)	/	/	/	.	.	/
C=C1CC(Cn2cc(Br)c(=O)[nH]c2=O)(c2ccc(-c3ccccc3)cc2)OC1=O (stereo unspecified)	/	/	/	-89	.	/
Cc1c(NC(=O)OCCNC(=O)COc2ccc(Cl)cc2Cl)sc(=S)n1C	-43	.	.	.	.	?
c1cncc(CNc2ncnc3sc4c(c23)CCC4)c1	-43	.	.	.	.	.
COc1cccc(CN2CC(C(=O)NCCSc3nnnn3C)CCC2=O)c1 (stereo unspecified)	-37	.	.	.	.	.
CCc1ccc(CN2CCN(C(=O)c3cccc(OC)c3OC)CC2)cc1	.	.	.	-57	.	.
Cc1ccc(N(CC(O)Cn2c3ccccc3c3ccccc32)S(C)(=O)=O)cc1 (stereo unspecified)	.	.	.	.	.	?
CC1(C(=O)Nc2ccc3c(c2)OCCO3)CN(S(C)(=O)=O)CC(=O)N1CCc1ccccc1 (stereo unspecified)	/	/	/	.	.	/
O=C(O)c1cccc(Nc2ccc([N+](=O)[O-])c3nonc23)c1	.	.	.	-57	.	.
CCOC(=O)Cc1nn(CC)c(=O)c2ccccc12	.	.	.	.	.	.
O=C(NCCSCc1ccc(Cl)cc1Cl)c1ccc(CN2CCOCC2)cc1	-31	.	.	.	.	?
Cc1cc(C)c(S(=O)(=O)Nc2ccc(-c3ccc(N4CCCCC4)nn3)cc2)c(C)c1	.	.	.	/	.	/
CCN(c1ccccc1)S(=O)(=O)c1ccc2c(c1)CC(C)N2C(=O)C1CC1 (stereo unspecified)	-32	.	.	.	.	.
Cc1cccc(NC(=O)c2c(C)cc(C)nc2SCC(=O)c2ccccc2)c1	.	.	.	/	.	/
CCOC(=O)c1c(C)[nH]c(C)c1C(=O)COC(=O)c1cc(OC)cc(OC)c1	/	.	.	.	.	?
Cc1ccc(S(=O)(=O)N2CC(CO)=CCC2c2ccccc2)cc1 (stereo unspecified)	/	/	/	.	.	/
O=[N+]([O-])c1cccnc1N1CCN(Cc2ccc3c(c2)OCO3)CC1	-37	.	.	.	.	?
Cc1ccc(-c2onc(C)c2C)cc1S(=O)(=O)NC1CCCCC1	-62.5	.	.	/	.	/
COc1ccccc1-n1cnc2cc(NS(=O)(=O)c3ccc(Br)cc3)ccc21	-39	.	.	.	.	?
O=C1c2ccccc2N2C(=O)c3ccccc3C2N1Cc1ccco1 (stereo unspecified)	-49.8	.	.	.	.	.
CCOc1ccc(NC(=O)c2cc3c(n(-c4ccc(OC)cc4)c2=O)CC(C)(C)CC3=O)cc1	.	.	.	/	.	/
CCN1CCN(CCCNC(=O)c2ccc3nc(Cc4ccc(OC)cc4)oc3c2)CC1	.	.	.	/	.	/
CCNc1cc(S(=O)(=O)C(F)(F)F)ccc1N	-38	.	.	.	.	.
